In the supplement of paper PMC6555819 one finds PBM binding z-score data, which are given here for 39 sequences.

For one experiment, the system named is RARa:RXR (NR concentration 270 nM, RXRa partner concentration 90 nM). Description: PBM binding z-score (relative to random genomic background probes); higher = stronger binding; sequences stand for … in GC…GCGATTGACAGCGTAGAATGAAGG
Summed up:
(§1)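 Scanned fluorescence from custom Agilent 4×180K protein-binding microarrays was regression-normalized. Binding z-scores use random background probes as reference. Ligand-free nuclear receptor dimers were incubated on the arrays for 1 h and detected with antibodies against each partner (one per run).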
The sequence CCTAGTGGGTCAGGAGGTCACACACCGGATATGA showed a PBM binding z-score of 5.66.
As for CCTACTGGGCAAAAAAGGTCATTGATGCCGATAA, the PBM binding z-score is 4.86.
Sequence TCTAGTTCGTCACGGAGGTCACACACGACGGGTA had a PBM binding z-score of 5.11.
The same measure, in the same setting: under CCTAGTTGGTCAAGGTCACGCACGCTATAGGTAC stands 4.99; under ATATGTAGGTTAGCGGGGGTCATTCAGACTAGGC, 5.77; under CCTAGATGGTCAGGAGGTCACACACCGGATATGA, 4.94.
In the case of CCTAGTTGGTCAGGAAGTCACACACCGGATATGA, the PBM binding z-score was determined as 0.014.
Still for that read-out and setting: the figure for CGTCAAAGTTAAAGGTAACGTAACAGAAAGCAGC is 0.981; for CCTACTGGGCCATTCAGAGGTCACTGATCATATG it is 4.08; for TAGCCTCGGTCATTCAGGGGCCAGTATAGAAAGC it is 0.667.
The sequence CAAACTAGGCCAAGGTCAAAGTCGGTTTGTGCCA displayed a PBM binding z-score of 3.97.
The sequence ATCGAAAGGTCGAGTTGAGTATAGAGAAAGGGAA gave a PBM binding z-score of 3.29.
In turn, CGTCAAAGTTCAAGGTAAAGTAACAGAAAGCAGC registered a PBM binding z-score of 3.47.
Take CTATGTAGGTGAAGGGGGTCATTCAGTTTGAAAG: the PBM binding z-score is 6.01.
TCTAGTTGGTCACGGGGGTCACACACGACGGGTA had a PBM binding z-score of 6.59.
In turn, CCTTACGGGTCACTTACAGGTTATAGCATTTGGA registered a PBM binding z-score of 4.24.
On the same count and under the same terms, under CCTACTGGGCCATTCAGAGGTCATCGATCATATG stands 5.25.
The sequence CAAAATAGGTCAAGAGGTCAAAGTCCGCTTCCCG yielded a PBM binding z-score of 7.5.
Still for that read-out and setting: under TAGCCTAGGTCATGCGGGTCAGTATAGTGTCGGC stands 3.45; under GCTTACGGGTCAAAGGTTAAAGCATGAATAGAAT, 8.66.
Turning to CGTCCAAGGTCAAAGGTCAGCGAAGAGATGACGG, the PBM binding z-score stood at 8.63.
The sequence ATCGAAAGGTCGACGAGGTGAGAATACACCGTTT yielded a PBM binding z-score of 4.11.
Take CGTCCAAGGGCAATGCTAGGTCAGTGAAAGCATT: the PBM binding z-score is 1.55.
Turning to GCTTACGGGTCAAAAGTTATAGCATGAATAGAAT, the PBM binding z-score came out at 3.7.
Still for that read-out and setting: under CCTACTGGGCCACGAAAGGTGATTGATTCAGTGA stands 0.698; under CTATGTAGGTTAAGGGGGTCATTGAGTTTGAAAG, 6.15; under ATCGAAAGGTCGTGAGGTGAGTTTACAGAAAGGC, 4.59.
For the sequence TCTACTTGGTCACGGAGGTCACACACGACGGGTA, the PBM binding z-score amounted to 4.97.
Same read-out and setting: the figure for TCGAGTAGGTTACGGGGGCGTTCAGGGATGAAGA is 2.9.
Turning to TATACAGGATCAAAGGCCAGAGTACGAATGTCGA, the PBM binding z-score was 0.0923.
Still for that read-out and setting: the figure for CCTAGTTGGTCAAGGTCCCACACGCTATAGGTAC is 0.436.
Sequence CCCAGTAGGTTACGAGGGGGCATTCAGTGCGAAT gave a PBM binding z-score of 2.68.
AGAATGGGGTTATTAAGATCAGGGAATTGCGGTC gave a PBM binding z-score of 2.78.
Take ATCGAAAGGTCGTGAAGTGAGTATACAGAAAGGC: the PBM binding z-score was 3.39.
Still for that read-out and setting: the figure for GCTGCTAGGTCAGGTTGGTCAGCTAACGGGTACG is 0.458.
On the same count and under the same terms, under CCTTACGGGTCACTGACAGCTTATAGCATTTGGA stands 3.44; under AGAATGAGGTTAGCAAAGATCAGGGAAACGCTTG, 0.623.
The same measure, in the same setting: under CCTAGTTGGTCAGGGGGTCACACACCGGATATGA stands 5.48; under AGTCGGAGGACAAAGGTCAGAGCTACGCCAGTGA, 5.06.

Another experiment concerns RARa homodimer (NR concentration 270 nM). The experiment is described as above. The gist of the method: as §1
With CCTAGTGGGTCAGGAGGTCACACACCGGATATGA, the PBM binding z-score amounted to 1.06.
The same measure, in the same setting: under CCTACTGGGCAAAAAAGGTCATTGATGCCGATAA stands 0.909.
Still for that read-out and setting: under TCTAGTTCGTCACGGAGGTCACACACGACGGGTA stands 2.71.
The same measure, in the same setting: under CCTAGTTGGTCAAGGTCACGCACGCTATAGGTAC stands 2.21; under ATATGTAGGTTAGCGGGGGTCATTCAGACTAGGC, 1.94.
For the sequence CCTAGATGGTCAGGAGGTCACACACCGGATATGA, the PBM binding z-score was 2.24.
CCTAGTTGGTCAGGAAGTCACACACCGGATATGA yielded a PBM binding z-score of 1.63.
On to CGTCAAAGTTAAAGGTAACGTAACAGAAAGCAGC, for which the PBM binding z-score was 0.438.
Same read-out and setting: the figure for CCTACTGGGCCATTCAGAGGTCACTGATCATATG is 0.335.
Consider TAGCCTCGGTCATTCAGGGGCCAGTATAGAAAGC, for which the PBM binding z-score was -0.375.
Still for that read-out and setting: under CAAACTAGGCCAAGGTCAAAGTCGGTTTGTGCCA stands 0.776; under ATCGAAAGGTCGAGTTGAGTATAGAGAAAGGGAA, 0.834.
The same measure, in the same setting: under CGTCAAAGTTCAAGGTAAAGTAACAGAAAGCAGC stands 1.3; under CTATGTAGGTGAAGGGGGTCATTCAGTTTGAAAG, 0.852; under TCTAGTTGGTCACGGGGGTCACACACGACGGGTA, 2.
The same measure, in the same setting: the figure for CCTTACGGGTCACTTACAGGTTATAGCATTTGGA is 1.28.
In the case of CCTACTGGGCCATTCAGAGGTCATCGATCATATG, the PBM binding z-score worked out at 1.9.
The sequence CAAAATAGGTCAAGAGGTCAAAGTCCGCTTCCCG registered a PBM binding z-score of 2.71.
TAGCCTAGGTCATGCGGGTCAGTATAGTGTCGGC: the PBM binding z-score is -0.237.
GCTTACGGGTCAAAGGTTAAAGCATGAATAGAAT returned a PBM binding z-score of 0.51.
CGTCCAAGGTCAAAGGTCAGCGAAGAGATGACGG: the PBM binding z-score came to 2.3.
The same measure, in the same setting: under ATCGAAAGGTCGACGAGGTGAGAATACACCGTTT stands 0.753; under CGTCCAAGGGCAATGCTAGGTCAGTGAAAGCATT, -0.607.
Same read-out and setting: the figure for GCTTACGGGTCAAAAGTTATAGCATGAATAGAAT is 0.546; for CCTACTGGGCCACGAAAGGTGATTGATTCAGTGA it is -0.285; for CTATGTAGGTTAAGGGGGTCATTGAGTTTGAAAG it is 1.4.
The same measure, in the same setting: the figure for ATCGAAAGGTCGTGAGGTGAGTTTACAGAAAGGC is 0.718; for TCTACTTGGTCACGGAGGTCACACACGACGGGTA it is 2.04.
TCGAGTAGGTTACGGGGGCGTTCAGGGATGAAGA returned a PBM binding z-score of 0.56.
On the same count and under the same terms, the figure for TATACAGGATCAAAGGCCAGAGTACGAATGTCGA is 0.389; for CCTAGTTGGTCAAGGTCCCACACGCTATAGGTAC it is 0.884.
As to CCCAGTAGGTTACGAGGGGGCATTCAGTGCGAAT, the PBM binding z-score turned out to be 0.297.
On the same count and under the same terms, under AGAATGGGGTTATTAAGATCAGGGAATTGCGGTC stands 1.71; under ATCGAAAGGTCGTGAAGTGAGTATACAGAAAGGC, 1.2.
Same read-out and setting: under GCTGCTAGGTCAGGTTGGTCAGCTAACGGGTACG stands -0.285; under CCTTACGGGTCACTGACAGCTTATAGCATTTGGA, 1.14.
The same measure, in the same setting: under AGAATGAGGTTAGCAAAGATCAGGGAAACGCTTG stands 0.53; under CCTAGTTGGTCAGGGGGTCACACACCGGATATGA, 1.61.
The sequence AGTCGGAGGACAAAGGTCAGAGCTACGCCAGTGA had a PBM binding z-score of 1.59.
